These results are taken from PubChem BioAssay (NCI).

Molecules are shown by their SMILES. Compounds without any hit were thinned out: in the full panel of roughly 83,000, 20% have a hit.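 The test compound was applied at a single concentration to cells in 96-well plates for 48 hours, and percent growth was recorded.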 Unmarked numbers belong to inactive results. Calls of active or inactive are those of the source. How the source made its calls: active means growth percent below 10; inactive means the rest.

One test relates to MDA-MB-435 melanoma. The test can be described thus: NCI-60 one-dose screen, 48 h (100 = growth as untreated, 0 = no growth, -100 = all killed). Particulars: 10 µM unless noted.
Turning to `NC(CCl)=NCC12CC3CC(CC(C3)C1)C2`, the growth is -3.63% (active).
The same measure, in the same setting: next, `C=CCc1cc(OC)c(O)c(OC)c1`: 108%; `O=C(O)CC1=CCCCC1`: 101%.
On the same count and under the same terms, with `COC(=O)C1=C(C)C(=O)CC1` the figure was 121%; with `O=C(c1cccc(C(=O)c2ccc3c4c(cccc24)C(=O)N(c2ccccc2)C3=O)c1)c1ccc2c3c(cccc13)C(=O)N(c1ccccc1)C2=O`, 107%; with `O=c1n(CC2CO2)c(=O)n(CC2CO2)n1CC1CO1` (centres undefined), 90.4%.
With `CCCC1OC(c2ccco2)OCC1CC` (centres undefined), the growth was 108%.
On the same count and under the same terms, next, `COc1cc2c(c(OC)c1OC)-c1ccc(SC)c(=O)cc1[C@@H](NC1OC(CO)C(O)C(O)C1O)CC2` (some centres undefined): -39.6% (active); `ClCC(Cl)C1CCC(Cl)C(Cl)C1` (centres undefined): 107%; `O=C(O)c1c[nH]c2ccccc2c1=O`: 107%.
With `O=C(O)c1cccc(-n2ncc(Cl)c(Cl)c2=O)c1`, the growth was 93.2%.
On the same count and under the same terms, with `S=c1nc2[nH]c3ccccc3c2n[nH]1` the figure was 107%; with `NCCCN1CCCC1=O`, 124%.
On the same count and under the same terms, with `O=S(=O)(O)c1cccc2cccnc12` the figure was 105%; with `CC(=O)OCC1CCC(COC(C)=O)CC1` (centres undefined), 103%.
Take `CC1CCC(C(C)(C)[N+](C)(C)C)CC1` (centres undefined): the growth was 108%.
Still for that read-out and setting: next, `O=C(CCCl)OCCOc1ccccc1`: 110%; `CC(=O)Nc1ccc(/C=C2\SC(=S)N(/C=C(\C(C)=O)C(N)=O)C2=O)cc1`: 89.6%; `CC(=O)Nc1ccc(O)c(C)c1`: 108%.
In the case of `CSc1nsc(N)n1`, the growth was 102%.
In the case of `ON1CCCC1`, the growth was 107%.
The same measure, in the same setting: with `CC(C)(C)CC1(C)NC(=O)NC1=O` (centres undefined) the figure was 114%; with `CC(=O)O[C@H]1CC[C@]2(C)C3=C(C(=O)C[C@H]2C1(C)C)[C@]1(C)CC[C@H]([C@H](C)CCC(=O)O)[C@@]1(C)CC3=O`, 98.7%; with `COc1cccc(C(=O)NNC(=O)c2cccc3ccccc23)c1`, 113%.
On the same count and under the same terms, with `Cc1c(-c2ccc(C3CCCCC3)cc2)nc2ccc(F)cc2c1C(=O)O` the figure was 34.5%; with `Cc1onc(-c2c(F)cccc2Cl)c1-c1ncc(-c2ccc(Br)cc2)o1`, 40.8%; with `CC(=O)/C(C)=N\OC(=O)Nc1ccccc1`, 103%.
On the same count and under the same terms, next, `O=C(O)c1cc(I)ccc1O`: 100%; `O=C(OC1CCCC1)c1ccccc1Cl`: 105%; `COC(=O)c1ccccc1C(=O)c1c(C)cc(C)cc1C`: 97.6%.
In the case of `CCCCOC(=O)c1ccc(NC(=O)CCl)cc1`, the growth is 75.9%.
The same measure, in the same setting: next, `CCOC(=O)/C(O)=C(\C=N\C(=S)Nc1ccc(Cl)c(Cl)c1)C(=O)OCC`: 87.1%; `Cc1ccccc1CC(N)C(=O)O` (centres undefined): 108%.
With `CC1(C)OC2C(CO)OC(n3ccc(=O)[nH]c3=O)C2O1` (centres undefined), the growth is 101%.
Turning to `ClCC(Cl)[C@@H]1CC2C=CC1C2` (some centres undefined), the growth is 96.9%.
With `O=C(CCl)Nc1ccccc1SCc1cc(Cl)cc2c1OCOC2`, the growth was 24.1%.
Still for that read-out and setting: with `CCCCN(C(=O)CC)c1ccccc1` the figure was 108%.

The next test concerns SW-620 colon. The test is described as above. Conditions: 10 µM unless noted.
As to `NC(CCl)=NCC12CC3CC(CC(C3)C1)C2`, the growth is 3.96% (active).
The same measure, in the same setting: with `C=CCc1cc(OC)c(O)c(OC)c1` the figure was 114%; with `O=C(O)CC1=CCCCC1`, 98.2%; with `COC(=O)C1=C(C)C(=O)CC1`, 106%.
Same read-out and setting: next, `O=C(c1cccc(C(=O)c2ccc3c4c(cccc24)C(=O)N(c2ccccc2)C3=O)c1)c1ccc2c3c(cccc13)C(=O)N(c1ccccc1)C2=O`: 104%; `O=c1n(CC2CO2)c(=O)n(CC2CO2)n1CC1CO1` (centres undefined): 66.3%.
On the same count and under the same terms, with `CCCC1OC(c2ccco2)OCC1CC` (centres undefined) the figure was 99.1%.
For the molecule `COc1cc2c(c(OC)c1OC)-c1ccc(SC)c(=O)cc1[C@@H](NC1OC(CO)C(O)C(O)C1O)CC2` (some centres undefined), the growth is 18.8%.
For `ClCC(Cl)C1CCC(Cl)C(Cl)C1` (centres undefined), the growth is 105%.
Same read-out and setting: next, `O=C(O)c1c[nH]c2ccccc2c1=O`: 108%.
The same measure, in the same setting: with `O=C(O)c1cccc(-n2ncc(Cl)c(Cl)c2=O)c1` the figure was 113%; with `S=c1nc2[nH]c3ccccc3c2n[nH]1`, 95%; with `NCCCN1CCCC1=O`, 108%.
The same measure, in the same setting: next, `O=S(=O)(O)c1cccc2cccnc12`: 94.6%.
Turning to `CC(=O)OCC1CCC(COC(C)=O)CC1` (centres undefined), the growth was 109%.
On the same count and under the same terms, with `CC1CCC(C(C)(C)[N+](C)(C)C)CC1` (centres undefined) the figure was 105%.
The same measure, in the same setting: with `O=C(CCCl)OCCOc1ccccc1` the figure was 107%.
Same read-out and setting: next, `CC(=O)Nc1ccc(/C=C2\SC(=S)N(/C=C(\C(C)=O)C(N)=O)C2=O)cc1`: 96.9%; `CC(=O)Nc1ccc(O)c(C)c1`: 106%; `CSc1nsc(N)n1`: 92.9%.
As for `ON1CCCC1`, the growth was 101%.
On the same count and under the same terms, with `CC(C)(C)CC1(C)NC(=O)NC1=O` (centres undefined) the figure was 103%; with `CC(=O)O[C@H]1CC[C@]2(C)C3=C(C(=O)C[C@H]2C1(C)C)[C@]1(C)CC[C@H]([C@H](C)CCC(=O)O)[C@@]1(C)CC3=O`, 85.5%; with `COc1cccc(C(=O)NNC(=O)c2cccc3ccccc23)c1`, 107%.
`Cc1c(-c2ccc(C3CCCCC3)cc2)nc2ccc(F)cc2c1C(=O)O`: the growth was 30.6%.
On the same count and under the same terms, with `Cc1onc(-c2c(F)cccc2Cl)c1-c1ncc(-c2ccc(Br)cc2)o1` the figure was 35.6%; with `CC(=O)/C(C)=N\OC(=O)Nc1ccccc1`, 107%; with `O=C(O)c1cc(I)ccc1O`, 116%.
Still for that read-out and setting: with `O=C(OC1CCCC1)c1ccccc1Cl` the figure was 106%.
On the same count and under the same terms, with `COC(=O)c1ccccc1C(=O)c1c(C)cc(C)cc1C` the figure was 93.2%.
For the molecule `CCCCOC(=O)c1ccc(NC(=O)CCl)cc1`, the growth is 25.8%.
As to `CCOC(=O)/C(O)=C(\C=N\C(=S)Nc1ccc(Cl)c(Cl)c1)C(=O)OCC`, the growth is 104%.
Take `Cc1ccccc1CC(N)C(=O)O` (centres undefined): the growth was 121%.
In the case of `CC1(C)OC2C(CO)OC(n3ccc(=O)[nH]c3=O)C2O1` (centres undefined), the growth is 96.3%.
Same read-out and setting: next, `ClCC(Cl)[C@@H]1CC2C=CC1C2` (some centres undefined): 105%.
Still for that read-out and setting: next, `O=C(CCl)Nc1ccccc1SCc1cc(Cl)cc2c1OCOC2`: 87.1%; `CCCCN(C(=O)CC)c1ccccc1`: 98.7%.
